Measured values taken from PubChem BioAssay (EPA / NIEHS).
Active and inactive are the calls of the source. The calls were made as follows: active = hit-call score of the fitted dose curve at least 0.9, where 1 is the maximum; inactive = score below 0.9.

These compounds were tested on Glutathione S-transferase M3 (GSTM3), GSTM3 (gene 2947) (assay: LTEA_HepaRG_GSTM3: Life Technologies and Expression Analysis (LTEA) Assay for Glutathione S-transferase M3 (GSTM3) using HepaRG (AID 2283501)). Settings: mRNA level, 48 h; actives raise or lower the signal.
Procedure: LTEA_HepaRG is a cell based, multiplexed-readout assay that uses HepaRG, a human liver cell line, with measurements taken at 48 hours after chemical dosing on a 96-well plate.LTEA_HepaRG_GSTM3 is one of 102 assay component(s) measured in the LTEA HepaRG cell culture assay. It is a marker of Oxidative Stress.Data from the assay component LTEA_HepaRG_GSTM3 was analyzed into 1 endpoint. This assay endpoint, LTEA_HepaRG_GSTM3, was analyzed with bidirectional fitting relative to DMSO as the negative control and baseline of activity. Using a type of inducible reporter, measures of mRNA induction for gain or loss-of-signal activity can be used to understand regulation of transcription factor activity. To generalize the intended target to other relatable targets, this assay endpoint is annotated to the transferase intended target family, where the subfamily is alkyl and aryl transferase.
A total of 1060 chemcials from the ToxCast library were tested in eight-point concentration-response experiments. Cell culture and cytotoxicity assays were conducted at Thermo Fisher Scientific's Custom Services facility (Madison, WI). A single lot of human HepaRG cells (Thermo Fisher Scientific, Frederick, MD) was used for the cell culture experiments. 96-well format collagen type I coated plates of human HepaRG cells were prepared using established methods. Briefly, cryopreserved HepaRG cells were thawed, plated at a density of approximately 100,000 cells/well in HepaRG Thaw, Plate, and General Purpose media (HPRG770, Thermo Fisher Scientific), and incubated for 48 hours. 0.5% DMSO was selected as vehicle control to balance the requisite need of DMSO in HepaRG cultures to maintain differentiation (for example, baseline metabolism, proportions of hepatocytes vs. cholangiocytes), while enabling further hepatic receptor pathway activation (for example, PXR and CAR) in response to chemical exposure. 48 hours after plating, the culture medium was replaced with HepaRG Serum-Free Incudtion Media. Cells were exposed to each test chemical in duplicate and maintained in CO2 incubators for another 48 hours. Chemical plates were thawed to room temperature and 200x concentrations of treatment groups were prepared. 8-point conentration-reponse curves were made with the highest exposure at 100 uM, followed by half-log dilutions, all in 0.5% DMSO. Each test plate contained variouse controls, induction positive controls (1mM phenobarbital), cytotoxicity positive controls ([…] aflatoxin B1), vehicle controls (0.5% DMSO), and total lysis controls (0.5% DMSO). Cell morphology images were taken using an Essen IncuCyte FLR automated microscope, with six 96-well plates imaged in about 24 minutes. Images were captured and exported and JPEG files. Spent culture media was transfered to black-well plates for the LDH assay, and remaining media was sorted at -80 C for later use. Cells were treated with RLT buffer and frozen until shipped for gene expression analysis. Total RNA was isolated from the cell suspension in 75 uL of Buffer RLT (Qiagen, Germantown, MD 20874) by Quintiles/Expression Analysis (Durham, NC) using a custom isolation procedure. Total RNA from each plate well was transferred to a preamplification plate. Fluidigm's 96.96 Dynamic ArrayTM (Fluidigm, Amsterdam, the Netherlands) technology was used for gene expression analyses by quantitative reverse transcription polymerase chain reaction (qRT-PCR, performed by Quintiles/Expression Analysis, Durham, NC)89. Standard TaqManTM Assays (Applied Biosystems/ThermoFisher Scientific, Foster City, CA) were used to assess the expression of 93 genes selected based on their selectivity and sensitivity to important hepatic receptors known to be modulated by environmental chemicals; importance in human hepatocyte functionality; and hepatotoxicity. […]
`CSC1=N[C@@](C)(c2ccccc2)C(=O)N1Nc1ccccc1` was tested, and the AC50 was 76.6 µM (active). `FC(F)C(F)(F)OCC(Cn1cncn1)c1ccc(Cl)cc1Cl` (stereo not given) was tested, and the AC50 was 73.6 µM (active). `CNC(=O)Oc1cccc2c1OC(C)(C)O2` was tested, and the outcome was “inactive”. With `Nc1c(Cl)cc([N+](=O)[O-])cc1Cl` the AC50 was 50 µM (active). With `CCCCN(CC)c1c([N+](=O)[O-])cc(C(F)(F)F)cc1[N+](=O)[O-]` the outcome was “inactive”. In the case of `COP(=O)(OC)OC(Br)C(Cl)(Cl)Br` (stereo not given), the outcome is reported as “inactive”. In the case of `Cc1cc(C2CC2)nc(Nc2ccccc2)n1`, the outcome is reported as “inactive”. With `CCC(CC)Nc1c([N+](=O)[O-])cc(C)c(C)c1[N+](=O)[O-]` the outcome was “inactive”. For `CCCOCC(=Nc1ccc(Cl)cc1C(F)(F)F)n1ccnc1`, the outcome was “inactive”. In the case of `O=[N+]([O-])c1cc(C(F)(F)F)c(Cl)c([N+](=O)[O-])c1Nc1ncc(C(F)(F)F)cc1Cl`, the outcome is reported as “inactive”. For `CCCSP(=O)(OCC)Oc1ccc(Br)cc1Cl` (stereo not given), the outcome was “inactive”. `CC(Oc1cccc(Cl)c1)C(=O)O` (stereo not given) was tested, and the outcome was “inactive”. With `C[N+]1(C)CCCCC1` the outcome was “inactive”. For `O=C(O)c1cc(Oc2ccc(C(F)(F)F)cc2Cl)ccc1[N+](=O)[O-]`, the outcome was “inactive”. For `C#CCC1=C(C)C(OC(=O)C2C(C=C(C)C)C2(C)C)CC1=O` (stereo not given), the outcome was “inactive”. For `CNC(=O)ON=C(C)SC`, the outcome was “inactive”. In the case of `CCC(=O)Nc1ccc(Cl)c(Cl)c1`, the outcome is reported as “inactive”. `CN(C)[C@@H]1C(=O)C(C(N)=O)=C(O)[C@@]2(O)C(=O)C3=C(O)c4c(O)cccc4[C@@](C)(O)[C@H]3[C@H](O)[C@@H]12` was tested, and the outcome was “inactive”. `CCOP(=S)(OCC)SCCSCC` was tested, and the outcome was “inactive”. With `CCOP(=S)(OCC)OC(Cl)C(Cl)(Cl)Cl` (stereo not given) the outcome was “inactive”. `CC(C1CC1)C(O)(Cn1cncn1)c1ccc(Cl)cc1` (stereo not given) was tested, and the outcome was “inactive”. `CCCOc1nn(C(=O)NS(=O)(=O)c2ccccc2C(=O)OC)c(=O)n1C` was tested, and the outcome was “inactive”. For `CC[C@H](C)[C@H]1O[C@]2(C=C[C@@H]1C)C[C@@H]1C[C@@H](C/C=C(\C)[C@@H](O[C@H]3C[C@H](OC)[C@@H](O[C@H]4C[C@H](OC)[C@@H](NC)[C@H](C)O4)[C@H](C)O3)[C@@H](C)/C=C/C=C3\CO[C@@H]4[C@H](O)C(C)=C[C@@H](C(=O)O1)[C@]34O)O2`, the outcome was “inactive”. In the case of `CNc1cnn(-c2cccc(C(F)(F)F)c2)c(=O)c1Cl`, the outcome is reported as “inactive”. In the case of `CC(C)[C@H](C(=O)O[C@H](C#N)c1cccc(Oc2ccccc2)c1)c1ccc(Cl)cc1`, the outcome is reported as “inactive”. In the case of `CC(C)=CC1C(C(=O)OCN2C(=O)C3=C(CCCC3)C2=O)C1(C)C` (stereo not given), the outcome is reported as “inactive”. `CNC(=O)ON=C(SC)C(=O)N(C)C` was tested, and the outcome was “inactive”. `CCOC(=O)CC(SP(=O)(OC)OC)C(=O)OCC` (stereo not given) was tested, and the outcome was “inactive”. With `Nc1nc(N)nc(NC2CC2)n1` the outcome was “inactive”. `CCCCOC(=O)c1ccccc1C(=O)O` was tested, and the outcome was “inactive”. For `CCOP(=O)(NC(C)C)Oc1ccc(SC)c(C)c1` (stereo not given), the outcome was “inactive”. For `CCOP(=S)(OCC)Oc1ccc2c(C)c(Cl)c(=O)oc2c1`, the outcome was “inactive”. With `CC(=NC#N)N(C)Cc1ccc(Cl)nc1` the outcome was “inactive”. In the case of `CCCCOC(=O)[C@@H](C)Oc1ccc(Oc2ccc(C#N)cc2F)cc1`, the outcome is reported as “inactive”. In the case of `Cc1ccn2nc(S(=O)(=O)Nc3c(F)cccc3F)nc2n1`, the outcome is reported as “inactive”. In the case of `CCOP(=S)(Oc1cnc(C(C)(C)C)nc1)OC(C)C` (stereo not given), the outcome is reported as “inactive”. In the case of `C=C(C)[C@H]1Cc2c(ccc3c2O[C@@H]2COc4cc(OC)c(OC)cc4[C@@H]2C3=O)O1`, the AC50 is reported as 23.9 µM (active). In the case of `CN1COCN(Cc2cnc(Cl)s2)C1=N[N+](=O)[O-]`, the outcome is reported as “inactive”. `C#CC(C)(C)NC(=O)c1cc(Cl)cc(Cl)c1` was tested, and the outcome was “inactive”. For `CN(C)NC(=O)CCC(=O)O`, the outcome was “inactive”.
